The text below walks through data of PubChem BioAssay AID588814 (The Scripps Research Institute Molecular Screening Center, 2011).

About 1,200 (0.33%) of roughly 360,000 compounds were called active. The sample as a whole holds a higher share of actives than the screen did. Unmarked numbers belong to inactive results.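 Rule for the calls: active = activation above the run's mean compound activation plus 3 SD (cut at about 16% in these data); inactive = the rest.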

Chain of Muscarinic acetylcholine receptor M1 (Homo sapiens) (P11229 whole entry, looked up): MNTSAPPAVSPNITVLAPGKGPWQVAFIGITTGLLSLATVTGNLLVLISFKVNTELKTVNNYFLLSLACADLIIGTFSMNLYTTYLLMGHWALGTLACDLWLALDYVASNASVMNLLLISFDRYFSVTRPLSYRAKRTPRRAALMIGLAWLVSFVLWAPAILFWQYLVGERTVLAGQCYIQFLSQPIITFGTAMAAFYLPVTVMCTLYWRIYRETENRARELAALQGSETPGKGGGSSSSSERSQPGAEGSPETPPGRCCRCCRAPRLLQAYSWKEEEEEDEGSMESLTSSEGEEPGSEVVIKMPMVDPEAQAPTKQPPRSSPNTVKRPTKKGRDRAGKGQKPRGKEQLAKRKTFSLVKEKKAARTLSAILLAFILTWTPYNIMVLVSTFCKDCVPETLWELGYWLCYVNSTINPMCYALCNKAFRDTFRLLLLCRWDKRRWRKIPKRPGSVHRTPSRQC

The assay addresses Muscarinic acetylcholine receptor M1 (Homo sapiens) (UniProt P11229). Kind of assay: CHRM1 activation via calcium signal – Fluo-8 calcium fluorescence, CHO-K1 cells, HTS, primary screen (AID 588814).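 Note: peak over basal fluorescence ratio within a 140 s kinetic read after compound addition.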 The conditions noted are these: CHO-K1 hM1, Fluo-8 calcium fluorescence, agonist mode; at 3 µM; active compounds read high; 0% DMSO, 100% acetylcholine EC100.
Consider `COc1cc(OC)cc(C(=O)NCC(=O)OCC(=O)NC(C)CCc2ccccc2)c1` (stereo not drawn), for which the activation is -5.47%.
As to `O=C(Cc1ccc(Cl)cc1)NC(=S)Nc1ccccc1O`, the activation was 52.4% (active).
Under `Cc1oc2nc(SCC(=O)Nc3ccc(S(N)(=O)=O)cc3)nc(NC(=O)c3ccccc3)c2c1C` stands -4.87%.
With `CCOC(=O)C(CC)/C(C)=N\NC(=O)c1cccc(C)c1` (stereo not drawn) the figure was -0.97%; with `C=CCn1c(SCc2c(C(=O)OC)sc(N)c2C(=O)OC)nnc1-c1ccc(Cl)cc1`, 0%; with `CCS(=O)(=O)n1nc(-c2ccccc2)nc1SCc1ccccc1`, -2.07%.
Turning to `Cc1ccc(SCC(=O)Nc2nncs2)cc1`, the activation was 0.6%.
Regarding `OC(c1ccc(F)cc1)c1ncc(-c2cccc(C(F)(F)F)c2)[nH]1` (stereo not drawn), the activation is 6.15%.
`O=C(Nc1ccc2ccccc2c1)/C(=C\c1ccc2c(c1)OCO2)NC(=O)c1ccco1`: the activation was -10.2%.
As for `CCCC1C(c2ccccc2)C(C#N)(C#N)C2(C#N)CC1(N)NC2=O` (stereo not drawn), the activation was -0.06%.
In the case of `CN(C(=O)COC(=O)c1ccc(Br)o1)c1c(N)n(Cc2ccccc2)c(=O)[nH]c1=O`, the activation is -3.72%.
Consider `COCCCNC(=O)c1cccc2c(-c3ccc(O)c(OC)c3)coc12`, for which the activation is 0.67%.
With `Nc1cc(=O)n(Cc2ccccc2)c(=O)n1Cc1ccccc1` the figure was -2.41%; with `O=C(CN1C(=O)CC(c2ccccc2)S(=O)(=O)c2ccccc21)NC1CCCC1` (stereo not drawn), -3.97%; with `CC(=O)OC(C)C[N+](C)(C)C` (stereo not drawn), 115% (active).
In the case of `COc1ccc(C(C#N)=C2C=CC(=NO)c3ccccc32)cc1`, the activation is -8%.
`O=C(COc1ccc(Cl)cc1)Nc1ccccc1CO`: the activation is -3.25%.
Take `CCN(CC)CCCC(C)n1c2nc(=O)[nH]c(=O)c-2nc2cc(Cl)ccc21` (stereo not drawn): the activation is 182% (active).
`Cc1cc(C)c(/C=C2\C(=O)Nc3ccccc32)[nH]1`: the activation is 26.4% (active).
Under `Cc1ccc(C2(C)NC(=O)N(CC(=O)N3CC(=O)Nc4ccccc43)C2=O)cc1` (stereo not drawn) stands -1.27%; under `CCCNC(=O)C1CC(=O)N(c2ccc(OCc3ccccc3)cc2)C1` (stereo not drawn), 1.07%; under `Cc1ccc(/C=C/C(=O)OCC(=O)NCc2ccc(Cl)cc2)o1`, -3.98%.
`Cc1onc(-c2ccccc2)c1C(=O)NNC(=S)NC(=O)c1ccc(F)cc1`: the activation was 70.4% (active).
With `CN(C)CCNC(=O)c1ccc(Cl)c2cc3ccccc3nc12`, the activation is -6.82%.
With `COc1ccc(OC)c(NC(=O)CN(Cc2ccc(Cl)cc2)S(C)(=O)=O)c1` the figure was -5.87%.
`Cc1ccc(O)c(-c2cc(C(=O)NCc3ccccc3)[nH]n2)c1`: the activation was -5.25%.
With `CCCNC(=O)CCn1nc(-c2ccccc2)c2ccccc2c1=O`, the activation was -3.19%.
As to `O=C(NNC(=S)NC(=O)c1cn(-c2ccccc2)nc1-c1ccccc1)c1ccncc1`, the activation is 16.6% (active).
For `Fc1ccccc1COc1ccccc1CNCc1ccncc1`, the activation is -7.35%.
On to `O=C(CCCN=C1NS(=O)(=O)c2ccccc21)OCC(=O)c1ccc(F)c(F)c1`, for which the activation is 27% (active).
Regarding `Cc1ccc(NS(=O)(=O)c2cc3c(cc2C)NC(=O)CO3)cc1`, the activation was 1.51%.
Regarding `COCCNc1cc(-c2ccccc2)nc2cc(-c3cccc(F)c3)nn12`, the activation was -4.59%.
On to `NC(=O)C1CCN(C(=O)c2cn(-c3ccccc3)nc2-c2cccnc2)CC1`, for which the activation was -0.33%.
Consider `Cc1nc2ccccc2n1C(=O)N1CCOCC1`, for which the activation is -1.92%.
Regarding `Cc1ccc(NS(=O)(=O)c2cc3c(cc2Br)NC(=O)CO3)cc1C`, the activation was 21.6% (active).
Turning to `O=S(=O)(c1cccs1)N1CCN(CCOc2ccccc2)CC1`, the activation was -2.7%.
On to `CCOC(=O)N(Cc1ccccc1)C1CC1`, for which the activation was -2.66%.
As for `Cc1nn(-c2ccccc2)c(NC(=O)c2cccs2)c(-c2ccc(Cl)cc2)c1=O`, the activation is -7.73%.
On to `CC(=O)Nc1ccc(OC(=O)COc2ccc(Br)cc2)cc1`, for which the activation was -5.95%.
As for `O=C(N/N=C/c1ccsc1)c1cc(O)cc(O)c1`, the activation is -1.35%.
`COc1cc(OC)c(-n2cc(-c3ccc(Cl)cc3)[nH]c2=O)cc1Cl`: the activation was 58% (active).
Under `COc1ccc(NC(=O)Cn2nnc(C(=O)NCCc3ccc(OC)c(OC)c3)c2N)cc1` stands -1.8%; under `O=C(Cn1ncc2c3ccccc3n(Cc3ccccc3)c2c1=O)NCc1ccccn1`, -0.49%.
Take `CCCOc1ccc(F)cc1-c1cc(C(=O)NCc2ccc(F)cc2)[nH]n1`: the activation was -7.18%.
As to `CC(NC(=O)CSc1nc2c(cc1C#N)CN(C)CC2)c1ccccc1` (stereo not drawn), the activation was 18.6% (active).
For `O=C1Nc2ccc([N+](=O)[O-])cc2C1=Nc1cccc(CO)c1`, the activation is 0.24%.
Turning to `CN(CCO)C(=O)c1nc[nH]c1C(=O)N(C)Cc1ccccc1`, the activation is -4.9%.
With `Cc1ccc(/C=N/NC(=O)C(NC(=O)c2ccccc2)c2n[nH]c(=O)c3ccccc23)cc1` (stereo not drawn), the activation is -2.92%.
Take `CC(=O)OCCC(C)C`: the activation is -3.12%.
For the compound `CC(C)N(C(=O)Cn1cc(SCC(=O)N2CCCC2)c2ccccc21)C(C)C`, the activation is -6.14%.
With `CC(=O)Nc1cccc(-c2ccnc3c2CC(C)(C(=O)NCc2ccccc2)O3)c1` (stereo not drawn) the figure was -0.77%.
Turning to `COc1ccc(CNC(=O)CN(C(=O)c2csnn2)c2cnc3ccccc3c2)cc1`, the activation was -11.5%.
In the case of `Cc1cc2nc3c(=O)n(Cc4ccccc4)c(=O)[nH]c3nc2cc1N`, the activation was 24.8% (active).
With `CN(CCc1ccccc1)C(=O)c1cccc(NC(=O)Cc2cccc(NC(=O)C3CCCN(C(=O)CCc4ccccc4)C3)c2)c1` (stereo not drawn), the activation was -7.79%.
Turning to `COCCCNC(=O)C1CC(=O)N(c2ccc(C)cc2)C1` (stereo not drawn), the activation is -2.9%.
For the compound `COc1ccc(N/N=C2/CCCCC2=O)cc1`, the activation was -3.78%.
Consider `COc1cccc(CNCCc2c[nH]c3ccccc23)c1OCc1ccccc1F`, for which the activation was 16.5% (active).
With `O=C(CC1SCCNC1=O)Nc1ccc(Cl)cc1` (stereo not drawn) the figure was -4.53%; with `Nc1ncnc2c1ncn2[C@@H]1O[C@H](C(=O)NS(=O)(=O)c2c(Cl)nc3sccn23)[C@@H](O)[C@H]1O`, -1%.
With `O=C(NC1CCCCC1)N1CCc2[nH]c3ccccc3c2C1` the figure was 18.1% (active); with `CC(C)(CNC(=O)Cc1ccc(Cl)cc1Cl)N1CCOCC1`, -10.7%; with `O=C1c2ccccc2NC(c2ccccn2)N1NS(=O)(=O)c1ccccc1` (stereo not drawn), 0.48%.
With `Cc1noc(C)c1C(=O)NCC1COc2ccccc2O1` (stereo not drawn), the activation is -2.12%.
Under `Cn1nc(C(F)(F)F)c2cc(NC(=O)OCC(C)(C)C)sc21` stands -6.85%.
Under `CC(C)(C)NC(=O)NC(=O)CN1CCC(Cc2ccccc2)CC1` stands -13.3%.
With `CN(CC(=O)NCCN1CCOCC1)S(=O)(=O)c1ccc(F)cc1` the figure was -1.7%.
In the case of `CCN(CC)c1ccc2oc(=O)c(C)nc2c1`, the activation is 49% (active).
As to `Cc1ccc(CN2C(=O)N/C(=C/c3cc(C)n(-c4ccccn4)c3C)C2=O)cc1`, the activation was -1.17%.
Under `O=C(CCc1ccccc1)NNC(=O)COc1ccc(Cl)cc1` stands 1.21%; under `CCOc1ccc(Cn2nnc(C(=O)NCc3ccccc3)c2N)cc1`, 41% (active).
Regarding `CCc1ccc(NC(=O)N2CCc3ccccc3C2)cc1`, the activation is -5.56%.
Turning to `Cc1occc1-c1nnc(SCC(=O)NC2(C#N)CCCC2)n1C`, the activation was -1.84%.
Regarding `COc1cccc(CNC(=O)c2nnn(CC(=O)Nc3cc(Cl)ccc3C)c2N)c1`, the activation was 2.49%.
For the compound `O=C(COC(=O)/C=C/c1cn(-c2ccccc2)nc1-c1cccnc1)Nc1ccc(Cl)cc1Cl`, the activation is -5.6%.
Regarding `COc1ccc(-n2c(-c3ccc(Cl)cc3)n[nH]c2=S)c(OC)c1`, the activation was -4.14%.
In the case of `CC(C)Cn1c(CCC(=O)O)ccc1-c1cccs1`, the activation was -4.32%.
In the case of `O=C(N=C1SC2CS(=O)(=O)CC2N1Cc1ccccc1)c1ccccc1` (stereo not drawn), the activation was 0.69%.
As to `O=C(CNc1cccc(S(=O)(=O)N2CCCCC2)c1)Nc1ccccc1F`, the activation was 2.04%.
For the compound `Cc1c(C(=O)NCc2ccc(C#N)cc2)sc(=O)n1Cc1ccc(C(=O)N(C)C)cc1`, the activation is -5.38%.
With `Cc1ccccc1NC(=S)NC(=O)Cc1ccc(Cl)cc1` the figure was 29.9% (active).
Under `NNC(=O)COc1ccc(C2SCCS2)cc1` stands -1.63%.
With `CC(=O)NC(=S)NNC(=O)c1ccc(Br)cc1` the figure was -8.87%; with `CCOc1ccc(S(=O)(=O)N2CCC(C(=O)NCC(=O)Nc3cccc(Cl)c3C)CC2)cc1`, -2.79%; with `Cc1ccc2nc(/C(C#N)=C\c3ccc(OC(=O)c4cccs4)cc3)[nH]c2c1`, 21.8% (active).
Regarding `COc1ccc(C(CCNCc2ccccc2F)c2ccc(F)cc2)cc1` (stereo not drawn), the activation is -4.82%.
With `O=C(OCC(=O)N1CCCCCC1)c1cccc(Cl)c1Cl` the figure was -4.74%.
Under `CCOC(=O)C1CCCN(C(=O)c2cccc3ccccc23)CC1` (stereo not drawn) stands -0.09%; under `CCCc1cc(=O)[nH]c(SCC(=O)Nc2ccc(S(=O)(=O)N3CCCC3)cc2)n1`, -4.58%; under `CC1Cc2ccccc2N1CC(=O)Nc1ccc(S(N)(=O)=O)cc1` (stereo not drawn), 0.2%.
For `CCOC(=O)C1CCCN(Cc2nc(N)nc(Nc3ccc(C)cc3)n2)C1` (stereo not drawn), the activation was 28.3% (active).
Turning to `COCCNC(=O)C1CCCN(Cc2ccccc2Cl)CC1` (stereo not drawn), the activation is -7.52%.
Regarding `O=C(/C=C/c1ccc(F)cc1)NC(=S)NNC(=O)c1cccnc1`, the activation is 1.15%.
With `CC1CCN(C(=O)CSc2nnc(-c3ccco3)n2N)CC1` the figure was -4.05%.
